The values below come from PubChem BioAssay AID651820 (National Center for Advancing Translational Sciences (NCATS), 2012).

Structures are written as SMILES. Hit rate of the full screen: of about 340,000 compounds, about 12,000 (3.5%) were called active. Entries that show only a call come without a potency. Roughly 18% stayed inconclusive and do not appear here. The call rests on the fitted dose curve; in most records, active means well fitted inhibition curve with a large enough effect; inconclusive means small, poorly fitted or top-dose-only effect, or another doubt; inactive means no such curve, though single readings can be large or run the other way. The sample as a whole holds a higher share of actives than the screen did. Where a structure was tested more than once in an assay, its records may differ in their call.
Potency means the concentration at half of the fitted maximal effect.

The experiment is described as follows: qHTS Assay for Inhibitors of Hepatitis C Virus (HCV). To be noted: Huh7.5.1 HCVcc-Cre infection, luciferase reporter, 44 h; series mostly up to 41.8 µM. In short, it runs like this:
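Infectious HCVcc-Cre (~0.5 moi) was added to cells just after compound, with cells seeded 4 h earlier at 1,000 per well. Luciferase activity after 44 h culture reported infection; substrate was incubated 15 min at room temperature before reading.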
Background: In qHTS, concentration-response curves come from the screen itself.
For the molecule `Cc1ccc(S(=O)(=O)N2CCN(Cc3cccc(C)c3O)CC2)cc1`, the Potency result was “inactive”.

Take `O=C(NCc1ccncc1)C(=O)NCc1ccco1`: the Potency result was “inactive”.

As to `C=CC(=O)Nc1ccc(Nc2ccnc(Nc3ccc(N4CCN(C)CC4)cc3)n2)cc1`, the activity change, negative = inhibition was 29.9% [at 8.37 µM] (inactive).

As for `Cc1ccc(NC(=O)C2CCCN(S(=O)(=O)c3c(C)noc3C)C2)c(C)c1` (stereo unspecified), the Potency entry was “inactive”.

On to `O=C(N/N=C/c1ccc([N+](=O)[O-])o1)c1cn(-c2ccccc2)nc1-c1ccc(F)cc1`, for which the Potency result is “inactive”.

With `O=C(Nn1c(-c2ccccc2)nc2ccccc2c1=O)c1ccc([N+](=O)[O-])cc1`, the Potency result was “inactive”.

For `Nc1cccnc1Sc1ccccc1`, the Potency entry was “inactive”.

`NC(=O)C1(Nc2ccc(-c3ccccc3)cc2)CCCC1`: the Potency result was “inactive”.

On to `CCOc1ncccc1C(=O)OCC(=O)Nc1cccc(S(=O)(=O)N2CCCCCC2)c1`, for which the Potency entry is “inactive”.

In the case of `CSc1ccccc1NC(=O)COC(=O)CCCOc1ccc(C)cc1`, the Potency result was “inactive”.

On to `COc1cc(CN2CCC(C(N)=O)CC2)ccc1OCc1ccccc1`, for which the Potency result is “inactive”.

For `CCSc1nsc(NC(=O)Nc2cccc(C(C)=O)c2)n1`, the Potency is 11.2 µM (active).

For `OCCN1CCN(c2nnc(-c3ccccc3)c3ccccc23)CC1`, the Potency result is “inactive”.

With `CC(=O)c1ccc(NC(=O)CCNS(=O)(=O)c2cc(Br)cnc2N)cc1`, the Potency result was “inactive”.

For the molecule `O=C(NCc1cccnc1)c1cc(S(=O)(=O)N2CCOCC2)c(Cl)cc1Cl`, the Potency result is “inactive”.

On to `Cc1ccccc1C(=O)NC(=S)Nc1ccc(N2CCN(C(=O)c3ccccc3)CC2)cc1`, for which the Potency was 11.2 µM (active).

Turning to `CC(=O)N1CCCc2cc(S(=O)(=O)N3CCCC(C(=O)NCc4ccc(Cl)cc4)C3)ccc21` (stereo unspecified), the Potency was 14.1 µM (active).

In the case of `NS(=O)(=O)c1ccc(CCNC(=O)COC(=O)COc2cccc(C(F)(F)F)c2)cc1`, the Potency result was “inactive”.

Consider `CC(=O)Nc1cccc(-c2cnc3ccccc3n2)c1`, for which the Potency result is “inactive”.

`CN1CCOC1c1ccc(C2OCCN2C)cc1` (stereo unspecified): the Potency entry is “inactive”.

As to `NC(=O)NC(=O)CSc1nc2cc([N+](=O)[O-])ccc2n1-c1cccc(C(F)(F)F)c1`, the Potency was 10 µM (active).

Take `CC(C)NC(=S)N1CCN(C(c2ccccc2)c2ccccc2)CC1`: the Potency entry was “inactive”.

For the molecule `O=C(Nc1ccc(F)cc1)C(=O)c1cn(CC(=O)N2CCOCC2)c2ccccc12`, the Potency result is “inactive”.

Consider `FC(F)(F)c1cccc(Nc2ncnc3ccccc23)c1`, for which the Potency result is “inactive”.

Take `CC(=O)c1ccc2c(c1)c1ccccc1n2CC(C)C`: the Potency is 2.51 µM (active).

`COc1ccccc1CC(=O)Nc1ccc(S(=O)(=O)N2CCCC2)cc1`: the Potency result was “inactive”.

With `Cc1ccc2nc(/C(C#N)=C\c3ccc(OC(=O)c4cccs4)cc3)[nH]c2c1`, the Potency was 1.78 µM (active).

As for `COc1cc(CNC2CCCC2)c(Br)cc1OCc1ccccc1`, the Potency was 5.62 µM (active).

With `CC[C@@H](C)[C@@H]1CN([C@@H](C)CN2CCC[C@H]2CN2C(N)=NC[C@H]2C(C)C)C(=N)N1CCc1ccc(Cl)c(Cl)c1`, the Potency result was “inactive”.

As to `CCCCn1c(SCc2ncc(-c3ccccc3)o2)nc2cc(S(N)(=O)=O)ccc21`, the Potency is 6.31 µM (active).

On to `CC(C)(C)N(CC#CCC(O)(c1ccccc1)C1CCCC1)CCO` (stereo unspecified), for which the Potency result was “inactive”.

As for `CCn1c(NCCc2ccc(OC)c(OC)c2)nc2c1c(=O)n(C)c(=O)n2C`, the Potency is 11.2 µM (active).

For the molecule `O=C(Nc1ccon1)c1cccc(Cl)c1`, the Potency entry was “inactive”.

For `Cc1ccc2nc(S(=O)(=O)O)[nH]c2c1`, the Potency entry was “inactive”.

On to `Cc1cccn2c(=O)c3cc(C(=O)NCC4CCCO4)c(=N)n(Cc4ccc(F)cc4)c3nc12` (stereo unspecified), for which the Potency was 5.62 µM (active).

Take `C=CC[C@@H](CC(=O)NCCO)C(=O)N[C@H](C)COC(=O)[C@@H](CC=C)CC(=O)OC(C)(C)C`: the Potency entry was “inactive”.

Consider `O=C(O[C@@H]1[C@H](Cc2ccccc2)NS(=O)(=O)[C@H]2C[C@@H]3C=C[C@]12O3)c1ccccc1Br`, for which the Potency entry is “inactive”.

Turning to `CC(C)(C)c1nc(NCC2CCCO2)c2nnn(Cc3ccccc3)c2n1` (stereo unspecified), the Potency result is “inactive”.

For the molecule `O=C(NCCN1CCOCC1)c1cc(-c2cccs2)nc2ccccc12`, the Potency entry is “inactive”.

For the molecule `COc1ccc(NS(=O)(=O)c2ccc(N3CCOCC3)c(NC(=O)/C=C/C(=O)O)c2)cc1`, the Potency result is “inactive”.

As for `COc1ccc(Nc2ccc3ccccc3c2)cc1`, the Potency entry is “inactive”.

As for `CC(=O)Nc1ccc(NC(=O)CSc2nnc(C3CC3)n2-c2ccccc2)cc1`, the Potency result was “inactive”.

As to `COc1c(C)cccc1C(=O)Nc1cc(Cl)ccc1N1CCOCC1`, the Potency entry was “inactive”.

Take `COc1ccc(CNc2nccs2)cc1`: the Potency entry was “inactive”.

As to `COC(=O)c1ccc(C)c(NC(=O)Cn2c(C)csc2=O)c1`, the Potency result was “inactive”.

Take `CN1CCN(c2ccc([N+](=O)[O-])c(Sc3nc4ccccc4[nH]3)c2)CC1`: the Potency result was “inactive”.

`Cc1ccc(S(=O)(=O)Nc2ccc(F)c(S(=O)(=O)N3CCOCC3)c2)cc1`: the Potency entry is “inactive”.

On to `O=C(O)CCCc1ccccc1`, for which the Potency entry is “inactive”.

Take `COc1ccc(-c2ccc3c(c2)C2CC3CCN2CCC#N)cc1` (stereo unspecified): the activity change, negative = inhibition is -2.86% [at 8.37 µM] (inactive).

For `CN(C)C(=O)Oc1ccc2c(c1)O/C(=C\c1ccccc1)C2=O`, the Potency result was “inactive”.

For `COc1ccc(OCC(=O)NNC(=O)C2CCC2)cc1`, the Potency entry is “inactive”.

`CCN(CC(=O)Nc1ccc(NC(C)=O)cc1)C(=O)CSC(=S)N1CCCC1`: the Potency result is “inactive”.

Regarding `c1ccc(-c2nnc(N3CCOCC3)c3ccccc23)cc1`, the Potency result is “inactive”.

As for `O=C(Nc1ccc(NC(=O)c2ccc3c(c2)OCO3)cc1)c1cccc(Cl)c1`, the Potency entry was “inactive”.

On to `COc1ccc(Br)cc1/C=N/Nc1ccc(S(=O)(=O)Nc2ccccc2C(=O)O)cc1[N+](=O)[O-]`, for which the Potency result was “inactive”.

For `C[C@H](CO)N1C[C@H](C)[C@H](CN(C)CC2CC2)Oc2ccc(NC(=O)CCN3CCOCC3)cc2C1=O`, the Potency result was “inactive”.

Turning to `CCc1ccc(-n2c(SCc3cc(=O)n4cc(Br)ccc4n3)nc3[nH]ncc3c2=O)cc1`, the Potency is 10 µM (active).

In the case of `O=[N+]([O-])c1cccc(C=NN=Cc2ccccc2O)c1`, the Potency result is “inactive”.

With `CC(C(=O)NC1CCCC1)N1CCN(S(=O)(=O)c2ccccc2Cl)CC1` (stereo unspecified), the Potency entry was “inactive”.

Consider `Cc1ccsc1C(=O)NCCc1ccco1`, for which the Potency result was “inactive”.

In the case of `Cc1nc(Nc2ccccc2F)c2nnn(Cc3ccccc3Cl)c2n1`, the Potency entry is “inactive”.

Take `Cc1ccc(C)c(N2CCN(C(=O)CCc3nc(-c4cccc(C(F)(F)F)c4)no3)CC2)c1`: the Potency result was “inactive”.

Consider `COc1cc(O)c2c(=O)c3c(O)c(O)ccc3oc2c1OC`, for which the Potency entry is “inactive”.

`CCCN(CC(=O)Nc1ccccc1C)C(=O)c1ccc2[nH]c3c(c2c1)CC(C)CC3` (stereo unspecified): the Potency result is “inactive”.

As to `Cc1cc(NC(=O)c2cc3ccccc3o2)no1`, the Potency entry is “inactive”.

With `CCCNc1ncnc2sc(C)c(C)c12`, the Potency is 8.91 µM (active).

On to `N#Cc1ccc(C(=O)OCC(=O)NC(=O)NC2CCCCC2)cc1`, for which the Potency entry was “inactive”.

For the molecule `O=S(=O)(O)c1nc2ccccc2n1Cc1ccc(Cl)cc1`, the Potency entry was “inactive”.

As for `CC(C)(CNC(=O)Cc1ccc(Cl)cc1Cl)N1CCOCC1`, the Potency entry is “inactive”.

Turning to `CC(Nc1nc(N2CCN(CCO)CC2)nc2ccccc12)c1ccccc1` (stereo unspecified), the Potency result is “inactive”.

Turning to `O=C1/C(=C/c2ccc3c(c2)OCO3)CCC/C1=C\c1ccc2c(c1)OCO2`, the Potency result is “inactive”.

`CCCCCC(O)c1cccc(OCc2ccc3ccccc3n2)c1` (stereo unspecified): the Potency was 14.1 µM (active) and the activity change, negative = inhibition was 0.332% [at 8.37 µM] (inactive).

Regarding `Cc1sc(NC(=O)C2=COCCO2)c(C#N)c1C`, the Potency result is “inactive”.

As for `O=C(CCNS(=O)(=O)c1ccccc1)NCCCc1ccccc1`, the Potency entry is “inactive”.

As for `O=C(COC(=O)c1ccccc1Cl)NC1CCCCCCC1`, the Potency result was “inactive”.

Regarding `O=C(C1CCCN(S(=O)(=O)c2ccccc2)C1)N1CCN(c2ccc(F)cc2)CC1` (stereo unspecified), the Potency is 20 µM (active).

For `O=C(CSc1nc2ccccc2c(=O)n1-c1ccc(F)cc1)NC1CC1`, the Potency entry was “inactive”.

Regarding `Cc1cccc[n+]1CC(=O)c1ccccc1`, the Potency entry was “inactive”.

For `OC(c1ccc(Cl)cc1)C(CN1CCOCC1)c1ccccc1` (stereo unspecified), the Potency entry is “inactive”.

On to `CN(C)c1cc[n+](Cc2ccccc2)cc1`, for which the Potency is 0.891 µM (active).

Turning to `Cc1noc(C)c1S(=O)(=O)N1CCCC(C(=O)Nc2nccs2)C1` (stereo unspecified), the Potency result was “inactive”.

In the case of `CCCCNC(=O)CSc1nccn1Cc1ccccc1`, the Potency entry was “inactive”.

Turning to `CCOC(=O)c1c(-c2ccccc2)oc2ccc(OCC(N)=O)cc12`, the Potency is 10 µM (active).

In the case of `O=[N+]([O-])c1ccc(COc2ccccc2CN2CCOCC2)cc1`, the activity change, negative = inhibition was -17.2% [at 8.37 µM] (inactive).

With `CC(C)(C)OC(=O)CNC(=O)c1[nH]cnc1C(=O)N[C@@H](CCCCN)C(=O)OC(C)(C)C`, the Potency entry was “inactive”.

In the case of `COc1ccc2nc3n(c(=O)c2c1)-c1ccc(Cl)cc1C(=O)NC3Cc1ccccc1` (stereo unspecified), the Potency result was “inactive”.

As for `CCOc1ccc(-n2c(O)c(/C=N/Nc3nc(C)cc(C)n3)c3ccccc3c2=O)cc1`, the Potency was 2.24 µM (active).

As to `Cc1ccc(S(=O)(=O)N(C)c2ccc(OCC(=O)OCC(=O)N(CC#N)c3ccccc3)cc2)cc1`, the Potency result is “inactive”.

Consider `N#CC(Cc1cc2ccccc2n1S(=O)(=O)c1ccccc1)OCc1ccccc1` (stereo unspecified), for which the Potency entry is “inactive”.

For the molecule `COC(=O)[C@]1(Cc2ccccc2)N[C@H](CN(C)S(=O)(=O)c2ccc(OC(F)(F)F)cc2)[C@@H]2C(=O)N(Cc3ccccc3)C(=O)[C@@H]21`, the Potency is 7.08 µM (active).

For `CN(C)C(=O)CCc1ccc2c3c([nH]c2c1)[C@]1(C)[C@@H](C(=O)N2CCOCC2)C[C@H](CC(=O)NCCc2ccccn2)C(=O)N1CC3`, the Potency entry is “inactive”.

Regarding `O=C(NNC(=O)c1ccc(-c2ccccc2)cc1)Nc1ccccc1`, the Potency result is “inactive”.

For the molecule `O=C(O)CCc1cccnc1`, the Potency was 0.891 µM (active).

As to `COc1cc(C(=O)N2CCN(S(=O)(=O)c3ccc(C(C)C)cc3)CC2)ccc1OCC(=O)N1CCOCC1`, the Potency result was “inactive”.

With `CS(=O)(=O)c1ccc(C(=O)OCC(=O)NNC(=O)COc2ccc(Cl)cc2)cc1`, the Potency entry was “inactive”.

For the molecule `N=C1C(c2nc3ccccc3s2)=C(O)CN1NC(=O)c1ccc([N+](=O)[O-])cc1`, the Potency is 11.2 µM (active).

Turning to `CCCCNC(=O)CSc1nnc(-c2ccco2)n1C`, the Potency result was “inactive”.

Regarding `CCCCNC(=O)CSc1nc2n[nH]c(C)c2c(=N)n1-c1cccc(Cl)c1C`, the Potency is 15.8 µM (active).

With `Cc1csc(=O)n1CCC(=O)OCC(=O)NNC(=O)c1ccc(Br)cc1`, the Potency entry was “inactive”.

On to `CCN(CC(=O)Nc1ccccc1C(=O)NC1CC1)Cc1cccs1`, for which the Potency entry was “inactive”.
